Results filed as inconclusive are left out. Activity calls are given as the source filed them. Calls come from the whole dose curve; as a rule, active = well fitted inhibition curve with a large enough effect; inconclusive = small, poorly fitted or top-dose-only effect; inactive = no such curve, though single readings can be large or run the other way.
Molecular target: Furin (Homo sapiens) (UniProt P09958)
Experiment: Furin counterscreen qHTS for Zika virus inhibitors (AID 1347149);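 note: purified recombinant full-length human furin enzyme at 5 nM; fluorescence gain from furin cutting a BOC-RVRR-AMC peptide substrate over 15 min; top concentration of the series differs between compounds; nearly all actives have a fitted effect of over 70% in size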
Details: furin enzymatic counterscreen, fluorogenic substrate; series mostly up to 57.5 µM
How it was run: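 Counterscreen measures cleavage of 2 microM BOC-RVRR-AMC, below its ~15 microM Km, by 5 nM full-length human furin at pH 7.0 after a 15-min compound preincubation. Inhibition derives from the 15-min fluorescence increase at 37C.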

Sequence of Furin (Homo sapiens) (P09958 whole entry, looked up): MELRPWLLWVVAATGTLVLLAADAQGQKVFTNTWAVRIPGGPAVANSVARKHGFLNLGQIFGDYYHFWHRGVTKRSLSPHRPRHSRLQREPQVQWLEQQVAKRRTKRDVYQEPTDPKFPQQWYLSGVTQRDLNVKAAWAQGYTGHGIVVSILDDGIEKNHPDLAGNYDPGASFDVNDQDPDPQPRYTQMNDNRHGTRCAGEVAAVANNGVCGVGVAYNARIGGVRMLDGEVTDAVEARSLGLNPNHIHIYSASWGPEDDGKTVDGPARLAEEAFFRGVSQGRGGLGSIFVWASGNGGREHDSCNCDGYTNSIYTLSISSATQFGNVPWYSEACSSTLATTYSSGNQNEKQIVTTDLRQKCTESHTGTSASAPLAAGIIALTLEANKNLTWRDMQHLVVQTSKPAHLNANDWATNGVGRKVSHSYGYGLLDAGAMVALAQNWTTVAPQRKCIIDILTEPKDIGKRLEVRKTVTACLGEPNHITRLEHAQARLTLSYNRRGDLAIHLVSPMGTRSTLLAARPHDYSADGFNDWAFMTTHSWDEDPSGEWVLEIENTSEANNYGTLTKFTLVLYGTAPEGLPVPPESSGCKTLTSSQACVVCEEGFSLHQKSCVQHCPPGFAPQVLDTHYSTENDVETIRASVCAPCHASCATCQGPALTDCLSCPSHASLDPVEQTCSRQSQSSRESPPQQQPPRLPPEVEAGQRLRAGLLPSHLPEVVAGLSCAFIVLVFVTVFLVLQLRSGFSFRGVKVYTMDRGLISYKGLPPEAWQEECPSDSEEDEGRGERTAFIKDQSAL

SMILES	outcome
Oc1ccc([C@H]2CNCc3c2ccc(O)c3O)cc1O	inactive
CC(C)=CCN1CC[C@@]2(C)c3cc(O)ccc3C[C@@H]1[C@@H]2C	inactive

— PubChem BioAssay (NCATS)
